# Measurements as given in PubChem BioAssay.
# Active and inactive are the calls of the source.
# Experiments:
# [1] = test system: Human papillomavirus type 1a protein E7 (residues 44-93); assay: small molecules binding HPV E7 44-93 – biochemical, small-molecule microarray, residues 44-93, 635 nm fluorescence, primary screen (AID 1108); conditions: fluorescence 635 nm, higher = more signal;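 also: E7 fragment applied at 1 µg/mL in TBST for 1 h at 4 C; score combines spot fluorescence with its signal to noise ratio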
# [2] = hepatitis C replication reporter changes, two-sided – Huh7 cells, luciferase reporter, HCV replication inhibitor project, primary screen (AID 1109); conditions: Huh7 HCV replicon luciferase reporter, 48 h; higher = more signal;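 also: huh7 hepatoma cells harbouring a luciferase neomycin HCV replicon reporter; luciferase luminescence as measure of HCV replicon replication; test concentration not given here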
# [3] = biological target: Left-right determination factor 2 (Homo sapiens) (UniProt O00292); assay: small molecules binding LEFTY2 protein – biochemical, small-molecule microarray, 635 nm fluorescence scan, primary screen (AID 1110); conditions: higher = more signal
# [4] = biological target: Calmodulin-1 (Homo sapiens) (UniProt P0DP23); assay: small molecules binding calmodulin-1 with EGTA – biochemical, small-molecule microarray, Cy5-labelled CALM1, profiling panel (AID 1111); conditions: Cy5-CALM1 binding fluorescence, higher = more signal;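 also: labelled calmodulin applied in Tris saline Tween buffer holding calcium plus EGTA and DTT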
# [5] = biological target: Calmodulin-1 (Homo sapiens) (UniProt P0DP23); assay: small molecules binding Ca-loaded calmodulin-1 – biochemical, small-molecule microarray, Cy5-labelled CALM1, plus calcium, artefact control for SMM control-protein annotation, profiling panel (AID 1112); conditions: Cy5-CALM1 binding fluorescence, higher = more signal;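 also: score merges spot fluorescence with signal to noise from triplicate slides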
# [6] = probe aWnt5a binding to arrayed compounds – biochemical, biotinylated probe, 635/667 nm fluorescence, primary screen (AID 1113); conditions: small-molecule microarray, higher = more signal;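 also: score merges 667 nm fluorescence intensity with signal-to-noise per printed feature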
# [7] = probe aShh binding to arrayed compounds – biochemical, biotinylated probe, 635/667 nm fluorescence, primary screen (AID 1114); conditions: small-molecule microarray, higher = more signal;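 also: probe is biotin-labelled aShh protein from a stem cell growth factor screen; measures binding of labelled protein to compounds printed on the slide; score merges feature fluorescence at 667 nm with signal-to-noise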
# [8] = probe aNog binding to arrayed compounds – biochemical, biotinylated probe, 635/667 nm fluorescence, primary screen (AID 1115); conditions: small-molecule microarray, higher = more signal;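 also: probe is biotinylated aNog protein used at 0.15 µg/mL for 1 h at 4 C; z-score combines 667 nm fluorescence of each spot with its signal to noise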
# [9] = biological target: Torsin-1A-interacting protein 1 (Homo sapiens) (UniProt Q5JTV8); assay: compound microarray binding of lysate hLAP1 – cell lysate, small-molecule microarray, COS7 lysate, 635/667 nm fluorescence, primary screen (AID 1116); conditions: 635 nm fluorescence, higher = more signal
# [10] = biological target: Alpha-bungarotoxin (Bungarus multicinctus) (UniProt P60615); assay: compounds binding labelled alpha-BTX control protein – biochemical, small-molecule microarray, Alexa647 label, 635/667 nm fluorescence, artefact control for SMM control protein annotation, profiling panel (AID 1117); conditions: alpha-BTX-A647 binding fluorescence, higher = more signal
# [11] = biological target: Albumin (Bos taurus) (UniProt P02769); assay: compounds binding labelled BSA control protein – biochemical, small-molecule microarray, Alexa647 label, 635/667 nm fluorescence, artefact control for SMM control protein annotation, profiling panel (AID 1118); conditions: BSA-A647 binding, fluorescence 635 nm, higher = more signal;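 also: score merges 667 nm emission intensity and signal-to-noise per printed compound spot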
# [12] = probe aXIP binding to arrayed compounds – biochemical, NeuroSMM set, 635/667 nm fluorescence, primary screen (AID 1119); conditions: small-molecule microarray, higher = more signal, called active from +8 up or from −8 down;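 also: probe is the protein aXip251-270 applied at 1 µg/mL to compound-printed slides; binding of probe to printed compounds measured as 667 nm fluorescence plus signal to noise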
# [13] = probe aNOTCH3 binding on compound microarray – biochemical, small-molecule microarray, 635/667 nm fluorescence, primary screen (AID 1120); conditions: higher = more signal;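 also: probe is a biotin-tagged antibody raised against NOTCH3 rather than NOTCH3 protein; score merges spot fluorescence near 667 nm with spot signal to noise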
# [14] = probe aNOTCH2 binding on compound microarray – biochemical, small-molecule microarray, 635/667 nm fluorescence, primary screen (AID 1121); conditions: higher = more signal;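 also: score merges feature fluorescence read at 667 nm with its signal to noise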
# [15] = biological target: Carbonic anhydrase 2 (Homo sapiens) (UniProt P00918); assay: compounds binding carbonic anhydrase 2 – biochemical, small-molecule microarray, Alexa647-labelled CAII, profiling panel (AID 1122); conditions: CAII-A647 binding fluorescence, higher = more signal
# [16] = COS7 lysate on small-molecule microarray, probe aHis, 635 nm (AID 1123); conditions: COS7 cell lysate, fluorescence, higher = more signal;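 also: z-score combines 667nm fluorescence intensity with signal-to-noise per printed compound spot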
# [17] = probe aLAP1 signal on lysate-treated microarray – cell lysate, small-molecule microarray, COS7 lysate, primary screen (AID 1124); conditions: probe aLAP1, fluorescence, higher = more signal;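 also: lysate comes from COS7 cells expressing LAP1 and is applied at 0.3 µg/mL; score merges spot fluorescence near 667 nm with signal-to-noise over triplicate slides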
# [18] = test system: Sam68 (KHDRBS1); assay: compounds binding KHDRBS1 protein – biochemical, small-molecule microarray, 635 nm fluorescence, primary screen (AID 1125); conditions: higher = more signal;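 also: score merges 667 nm channel intensity with signal to noise over triplicate slides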
# [19] = test system: Chordin-like protein 2 (CHRDL2); assay: compounds binding chordin-like 2 – biochemical, small-molecule microarray, 635 nm fluorescence, primary screen (AID 1126); conditions: fluorescence 635 nm, higher = more signal;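 also: printed compound slides probed with Chrdl2 protein at 4 µg/mL for 1 h at 4 C; score merges 667 nm emission intensity with signal to noise over three replicate slides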
# [20] = biological target: Concanavalin-A (Canavalia ensiformis) (UniProt P02866); assay: compounds binding concanavalin A lectin – biochemical, small-molecule microarray, Alexa647 label, 635 nm, artefact control for SMM control protein annotation, primary screen (AID 1127); conditions: ConA-A647 binding fluorescence, higher = more signal;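 also: z combines 667 nm emission intensity with signal-to-noise across three replicate slides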
# Chain of Concanavalin-A (Canavalia ensiformis) (P02866 whole entry, looked up): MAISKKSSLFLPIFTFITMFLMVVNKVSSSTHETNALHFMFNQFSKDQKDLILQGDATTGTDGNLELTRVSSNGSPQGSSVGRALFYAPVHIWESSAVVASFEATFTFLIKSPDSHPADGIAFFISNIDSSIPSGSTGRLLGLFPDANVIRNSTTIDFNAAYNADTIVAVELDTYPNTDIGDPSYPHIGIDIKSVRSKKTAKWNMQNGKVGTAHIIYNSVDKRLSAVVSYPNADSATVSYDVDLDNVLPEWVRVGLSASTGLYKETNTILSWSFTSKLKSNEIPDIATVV
# Chain of Alpha-bungarotoxin (Bungarus multicinctus) (P60615 whole entry, looked up): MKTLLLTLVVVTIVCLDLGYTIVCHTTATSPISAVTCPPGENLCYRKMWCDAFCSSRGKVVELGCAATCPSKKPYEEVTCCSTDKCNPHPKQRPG
# Chain of Left-right determination factor 2 (Homo sapiens) (O00292 whole entry, looked up): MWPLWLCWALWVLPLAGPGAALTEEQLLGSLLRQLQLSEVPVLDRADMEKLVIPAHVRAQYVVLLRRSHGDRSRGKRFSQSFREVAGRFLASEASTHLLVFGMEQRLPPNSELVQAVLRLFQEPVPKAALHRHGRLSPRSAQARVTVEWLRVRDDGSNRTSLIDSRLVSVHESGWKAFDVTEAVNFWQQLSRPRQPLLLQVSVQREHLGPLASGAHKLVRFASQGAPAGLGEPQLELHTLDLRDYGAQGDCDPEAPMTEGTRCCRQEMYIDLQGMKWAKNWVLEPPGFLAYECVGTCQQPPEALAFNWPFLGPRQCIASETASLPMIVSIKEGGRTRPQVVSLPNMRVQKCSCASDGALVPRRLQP
# Chain of Albumin (Bos taurus) (P02769 whole entry, looked up): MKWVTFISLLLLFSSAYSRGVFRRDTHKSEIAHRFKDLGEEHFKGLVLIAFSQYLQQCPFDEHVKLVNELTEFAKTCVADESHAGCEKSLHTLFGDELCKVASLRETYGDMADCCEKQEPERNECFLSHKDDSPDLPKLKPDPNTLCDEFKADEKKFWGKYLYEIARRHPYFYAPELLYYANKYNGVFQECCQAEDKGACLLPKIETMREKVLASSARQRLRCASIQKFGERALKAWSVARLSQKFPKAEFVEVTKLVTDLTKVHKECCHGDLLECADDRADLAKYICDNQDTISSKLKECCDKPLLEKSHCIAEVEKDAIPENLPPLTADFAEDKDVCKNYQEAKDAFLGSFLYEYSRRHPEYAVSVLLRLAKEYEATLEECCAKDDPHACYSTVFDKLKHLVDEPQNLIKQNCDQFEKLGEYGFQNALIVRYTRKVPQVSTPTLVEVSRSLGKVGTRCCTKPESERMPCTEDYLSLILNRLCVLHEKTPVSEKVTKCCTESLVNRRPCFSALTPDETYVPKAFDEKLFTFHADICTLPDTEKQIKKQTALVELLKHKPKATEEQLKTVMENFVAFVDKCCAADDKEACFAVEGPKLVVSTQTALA
# Chain of Torsin-1A-interacting protein 1 (Homo sapiens) (Q5JTV8 whole entry, looked up): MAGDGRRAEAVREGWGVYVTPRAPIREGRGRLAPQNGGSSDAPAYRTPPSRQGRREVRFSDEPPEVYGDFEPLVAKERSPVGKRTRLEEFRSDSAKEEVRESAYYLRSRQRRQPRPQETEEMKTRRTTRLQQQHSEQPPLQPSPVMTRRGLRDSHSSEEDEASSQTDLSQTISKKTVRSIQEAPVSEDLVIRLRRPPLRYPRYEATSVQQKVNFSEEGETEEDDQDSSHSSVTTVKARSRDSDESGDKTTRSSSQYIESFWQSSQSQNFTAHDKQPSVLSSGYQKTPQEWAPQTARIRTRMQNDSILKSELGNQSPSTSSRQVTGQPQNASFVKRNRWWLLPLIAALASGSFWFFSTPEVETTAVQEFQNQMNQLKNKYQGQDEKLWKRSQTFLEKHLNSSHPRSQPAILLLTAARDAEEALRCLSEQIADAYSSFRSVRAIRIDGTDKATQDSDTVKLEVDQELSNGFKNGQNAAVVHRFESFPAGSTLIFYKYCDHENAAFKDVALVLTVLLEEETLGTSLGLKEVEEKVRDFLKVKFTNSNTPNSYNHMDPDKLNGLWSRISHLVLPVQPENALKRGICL
SMILES,composite z-score [1],z-score [2],composite z-score [3],composite z-score [4],composite z-score [5],composite z-score [6],composite z-score [7],composite z-score [8],composite z-score [9],composite z-score [10],composite z-score [11],composite Z-score [12],composite z-score [13],composite z-score [14],composite z-score [15],composite z-score [16],composite z-score [17],composite z-score [18],composite z-score [19],composite z-score [20]
Cc1cc2c(nc1C)CCCN2CC(O)CN1CCN(C)CC1 (stereo not given),0.329,-0.162,0.625,-0.441,-0.482,0.212,0.116,-0.23,0.395,0.908,-0.562,1.03 (inactive),-0.0636,-0.149,0.622,0.387,0.289,0.693,0.731,1.02
CC(C)=CCCC(C)=CCON=C1[C@H]2CCn3c(=O)n(C)c(=O)n3[C@H]2[C@H](O)[C@@H]2O[C@H]12,1.32,-0.621,0.692,-0.257,-0.845,0.188,0.131,-0.0146,1.2,-0.0134,-0.286,-0.0793 (inactive),0.0297,-0.14,0.295,0.482,0.644,1.27,0.916,0.941
COCCCNC(=O)[C@@]1(C)c2ccccc2C(=O)N(Cc2ccc(OC(F)(F)F)cc2)[C@H]1c1ccc(CO)cc1,-1.56,-0.302,-0.738,-0.579,0.751,-0.109,-0.2,-0.546,-0.668,-1.16,-0.881,-0.17 (inactive),-0.271,-0.0836,0.174,0.125,0.884,-1.22,-0.654,-0.836
CC(C)[Si]1(C(C)C)O[C@@H](c2ccccc2)c2cc(C3CC3)nc(-c3ccccc3)c21,0.503,-0.587,-0.953,-0.0471,-0.239,-0.126,-0.221,-0.368,-0.509,0.181,0.23,-0.773 (inactive),-0.16,-0.102,-0.169,0.423,0.202,-0.308,0.324,-0.77
[N-]=[N+]=Nc1ccccc1C[C@@]1(C(N)=O)N=C(c2ccc(OCCCO)cc2)O[C@@H]1c1ccccc1,0.692,-2.38,-1.09,1.7,0.824,-0.0445,0.456,0.662,1.26,0.546,0.841,0.0117 (inactive),-0.0014,-0.0633,0.723,1.74,0.567,1.05,-1.26,0.704
NCCCCCNC(=O)[C@@H]1C[C@@H]2C(=O)N3CCC[C@H]3C(=O)N2[C@@H]1c1cccc(OCCO)c1,0.933,-1.03,0.781,1.38,0.929,0.0024,0.315,1.55,1.72,0.482,0.533,1.34 (inactive),0.453,0.294,0.659,1.68,1.09,1.19,1.14,1
[N-]=[N+]=NCc1ccccc1C[C@]1(C(=O)NCc2ccccc2)N=C(c2ccc(OCCCO)cc2)O[C@H]1c1ccccc1N=[N+]=[N-],0.878,-2.05,-0.612,1.35,0.743,0.0068,0.162,-0.716,0.855,0.947,0.841,0.187 (inactive),0.531,-0.098,0.476,1.91,0.317,1.09,-0.38,0.822
O=C(NN=C1C[C@@H](O)[C@@H](O)[C@@H]2[C@@H]3C(=O)N(c4cccc(Oc5ccccc5)c4)C(=O)[C@@H]3CC[C@@H]12)OCc1ccccc1,0.69,-0.983,0.127,0.131,0.0109,-0.145,-0.206,0.0658,0.184,0.837,0.564,0.187 (inactive),0.0425,-0.0995,-0.249,0.36,-0.0773,0.24,0.162,0.277
COc1ccc(O[C@H]2C=C[C@@H](c3ccccc3)O[C@@H]2COC(=O)CCC(C)=NOC(C)CN2CCCCc3nc(C)c(C)cc32)cc1 (stereo not given in full),0.36,-0.239,-0.106,-0.959,-0.203,-0.157,-0.138,-0.158,0.168,-0.47,-0.485,0.105 (inactive),-0.0918,-0.179,0.456,0.121,-0.312,-0.433,-0.101,-0.929
O=C(CS)NCCCCCNC(=O)[C@H]1C[C@H]2C(=O)N3CCC[C@H]3C(=O)N2[C@H]1c1cccc(OCCO)c1,0.435,0.235,0.691,-0.8,-1,0.128,-0.138,-0.347,1.22,1.55,-1.4,0.62 (inactive),0.121,-0.101,0.46,2.45,0.729,1.34,1.4,1.2
CO[C@H]1O[C@H](CO)[C@@H](OC(=O)Nc2ccc3c(c2)OCO3)[C@H](OC(=O)Nc2ccccc2-c2ccccc2)[C@@H]1OC(=O)Nc1ccccc1-c1ccccc1,1.36,-2.26,0.232,1.6,0.116,0.0601,0.184,0.902,1.28,0.614,0.929,0.558 (inactive),0.276,0.186,0.543,2.08,0.429,1.28,-0.116,1.17
CCOC(=O)CCN1C(=O)[C@H]2[C@H]3[C@H](O)[C@H](O)CC(=O)[C@H]3CC[C@H]2C1=O,0.182,-1.07,0.412,0.0492,-0.375,-0.201,-0.229,-0.201,0.619,0.0323,0.132,0.466 (inactive),0.0282,-0.0986,-0.214,0.197,-0.386,0.321,0.454,0.528
